Screens deposited in PubChem by several laboratories.
Only some compounds are listed: those with a hit (about 3.9% of all), similar ones and a draw of the others.
SARS 3CLpro inh – SARS-CoV 3CLpro protease inhibitors, primary screen, biochemical, quenched FRET | Replicase polyprotein 1ab (Severe acute respiratory syndrome coronavirus), P0C6X7 | recombinant SARS-CoV 3CLpro, quenched FRET peptide cleavage | inhibition, % at 6 µM | hit rate 0.14% among 290,000; in the data active = inhibition above about 12%
GDH-TPI counter-1 – GDH-TPI coupling enzyme inhibitors, primary screen, artefact control for M. tuberculosis FBA inhibitor project, biochemical, absorbance, full deck. GDH-TPI coupled enzyme counterscreen, NADH absorbance. inhibition, % at 4.8 µM. hit rate 1.2% among 360,000. AID 588335, 2011; in the data active = inhibition above about 30%;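 note: 0% = DMSO wells and 100% = wells lacking the enzyme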
Vc quorum ag – inducers of Vibrio cholerae quorum light production without autoinducers, primary screen, BH1578 luxS cqsA deficient, single point. hit rate 0.16% among 350,000. activation, % at 18.7 µM. AID 588436, 2011. V. cholerae BH1578 lux reporter, luminescence, 6 h; in the data active = activation mostly above about 9.7%, no sharp cut-off
PrPC TRFRET – inhibitors of human cell surface prion protein PrPC, primary screen, cell-based, TR-FRET. hit rate 0.43% among 370,000. inhibition, % at 13.8 µM. Major prion protein (Homo sapiens), P04156. TR-FRET read-out. AID 720596, 2013; in the data active = inhibition above about 24%; note: 0% = median of the test wells and 100% = reference compound wells
FBA Mtb inh – Mtb FBA enzyme inhibitors, primary screen, biochemical, fluorescence, strain H37Rv. purified M. tuberculosis FBA, fluorescence read-out. inhibition, % at 1 µM. hit rate 2.3% among 360,000;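 note: 0% = vehicle and 100% = reference inhibitor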
Target sequence (P9WQA3 whole entry, looked up): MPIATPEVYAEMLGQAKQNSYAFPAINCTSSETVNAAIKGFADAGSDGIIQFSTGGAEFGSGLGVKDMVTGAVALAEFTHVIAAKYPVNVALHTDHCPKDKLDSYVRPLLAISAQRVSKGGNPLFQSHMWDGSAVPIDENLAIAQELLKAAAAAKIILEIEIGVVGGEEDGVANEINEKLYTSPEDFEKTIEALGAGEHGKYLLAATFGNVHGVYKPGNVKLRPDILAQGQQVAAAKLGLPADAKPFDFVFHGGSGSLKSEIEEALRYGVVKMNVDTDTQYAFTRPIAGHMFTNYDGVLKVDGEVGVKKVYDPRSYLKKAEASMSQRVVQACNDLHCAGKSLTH
Mtb FBA confirm – M. tuberculosis aldolase blockers, biochemical, fluorescence, strain H37Rv, confirmation | shares compounds with FBA Mtb inh | purified M. tuberculosis FBA, fluorescence read-out | inhibition, % at 1 µM | hit rate 78% among 5,600 | AID 651616, 2012;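 note: 0% = vehicle wells and 100% = reference inhibitor wells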
GDH-TPI counter-2 – GDH-TPI coupling enzyme inhibitors, artefact control for M. tuberculosis FBA inhibitor project, biochemical, fluorescence, high throughput | shares compounds with FBA Mtb inh | AID 652141, 2013 | hit rate 81% among 5,600 | GDH-TPI coupled enzyme counterscreen | inhibition, % at 1 µM; in the data active = inhibition above about 10%
Numbers without * were called inactive. Cut-off read from the data, not from the text of the source, unless noted: active = inhibition above about 27%; inactive = the rest.

Screening Nc1nc2ccccc2nc1N returned SARS 3CLpro inh -1, GDH-TPI counter-1 3, Vc quorum ag -3, PrPC TRFRET -6, FBA Mtb inh 51*, Mtb FBA confirm 69* and GDH-TPI counter-2 61*.
`COc1ccccc1-c1cc2nc(C)c(CCC(=O)NC(C)CCc3ccco3)c(C)n2n1` (centres undefined) gave SARS 3CLpro inh -3, GDH-TPI counter-1 11, Vc quorum ag 0, PrPC TRFRET -6 and FBA Mtb inh 4.
For CCCNC(=O)c1ccc2nc(-c3ccccc3)c(-c3ccccc3)nc2c1 the results were SARS 3CLpro inh 3, GDH-TPI counter-1 20, Vc quorum ag 2, PrPC TRFRET -7, FBA Mtb inh 31*, Mtb FBA confirm 62* and GDH-TPI counter-2 41*.
Screening CC(C)CN(CC(C)C)C(=O)c1cc2c(=O)n3ccccc3nc2s1 returned SARS 3CLpro inh -4, GDH-TPI counter-1 4, Vc quorum ag inactive, PrPC TRFRET -22, FBA Mtb inh 59*, Mtb FBA confirm active and GDH-TPI counter-2 194*.
Screening CC(C)(C)c1ccc(C(=O)NCCc2ccccc2)cc1 returned SARS 3CLpro inh -3, GDH-TPI counter-1 6, Vc quorum ag -1, PrPC TRFRET -2, FBA Mtb inh 27*, Mtb FBA confirm 111* and GDH-TPI counter-2 93*.
`COc1cc(S(=O)(=O)Nc2cccc(C(=O)O)c2)c(OC)cc1Cl` gave SARS 3CLpro inh 1, GDH-TPI counter-1 0, Vc quorum ag inactive, PrPC TRFRET -2 and FBA Mtb inh 2.
`CCOc1ccc(C(=O)NCC(=O)OCc2nnc(-c3ccccc3)o2)cc1OCC` gave GDH-TPI counter-1 0, Vc quorum ag inactive, PrPC TRFRET 7 and FBA Mtb inh 5.
`O=C(NCc1ccccc1)Nc1cccn(Cc2ccc(F)cc2)c1=O` gave SARS 3CLpro inh 0, GDH-TPI counter-1 -7, Vc quorum ag 0, PrPC TRFRET 5 and FBA Mtb inh 14.
Cc1ccn2cc(-c3cccc(NC(=O)CCC(=O)O)c3)nc2c1 was read as SARS 3CLpro inh 8, GDH-TPI counter-1 7, Vc quorum ag inactive, PrPC TRFRET -3, FBA Mtb inh 44*, Mtb FBA confirm 45* and GDH-TPI counter-2 34*.
For CCc1ccccc1NC(=O)NNC(=O)c1ccc2ccccc2c1O the results were SARS 3CLpro inh 7, GDH-TPI counter-1 3, Vc quorum ag 0, PrPC TRFRET 1 and FBA Mtb inh 8.
Screening COC(=O)C(C)Oc1ccc(-c2nccc(-c3ccccn3)n2)cc1 (centres undefined) returned SARS 3CLpro inh 0, GDH-TPI counter-1 3, Vc quorum ag -2, PrPC TRFRET 6, FBA Mtb inh 110*, Mtb FBA confirm 68* and GDH-TPI counter-2 60*.
Screening O=C(c1ccoc1)N1CCN(c2cc(-c3ccccc3)nc3cc(-c4ccc(Br)cc4)nn23)CC1 returned GDH-TPI counter-1 3, Vc quorum ag 1, PrPC TRFRET -4 and FBA Mtb inh 7.
COc1cccc(C2C(C#N)=C(C)NC3=C2C(=O)CC(C)(C)C3)c1 (centres undefined) was read as SARS 3CLpro inh 2, GDH-TPI counter-1 7, Vc quorum ag 0, PrPC TRFRET -3, FBA Mtb inh 93*, Mtb FBA confirm active and GDH-TPI counter-2 183*.
`NS(=O)(=O)c1ccc(CNC(=S)NC2CC2)cc1` gave SARS 3CLpro inh 4, GDH-TPI counter-1 2, Vc quorum ag 0, PrPC TRFRET 1 and FBA Mtb inh 0.
CCOC(=O)c1c(-c2ccccc2)oc2ccc(OCC(O)CN(C)C)cc12 (centres undefined) was read as SARS 3CLpro inh 2, GDH-TPI counter-1 6, Vc quorum ag 0, PrPC TRFRET -15, FBA Mtb inh 48*, Mtb FBA confirm 44* and GDH-TPI counter-2 32*.
`COc1ccc2c(c1)cc(C(=O)N[C@H](C(=O)N1CCC(C(=O)O)CC1)C(C)C)n2C` gave SARS 3CLpro inh -2, GDH-TPI counter-1 -3, Vc quorum ag inactive, PrPC TRFRET -2, FBA Mtb inh 65*, Mtb FBA confirm 120* and GDH-TPI counter-2 99*.
Cc1cc2oc(=O)c(CC(=O)NCCCO)c(C)c2c2occ(C(C)(C)C)c12 was read as SARS 3CLpro inh -1, GDH-TPI counter-1 10, Vc quorum ag -1, PrPC TRFRET -12, FBA Mtb inh 31*, Mtb FBA confirm 57* and GDH-TPI counter-2 54*.
Nc1[nH]ncc1-c1ccc(F)cc1 was read as SARS 3CLpro inh -5, GDH-TPI counter-1 11, Vc quorum ag 7, PrPC TRFRET 0, FBA Mtb inh 108*, Mtb FBA confirm 10 and GDH-TPI counter-2 -6.
CCOC(=O)c1c(-c2ccccc2)oc2ccc(OC(C)=O)cc12 was read as SARS 3CLpro inh 5, GDH-TPI counter-1 10, Vc quorum ag 7, PrPC TRFRET -2, FBA Mtb inh 43*, Mtb FBA confirm 2 and GDH-TPI counter-2 -4.
`COc1ccc(S(=O)(=O)N2CCC(C(=O)NCc3cccnc3)CC2)cc1OC` gave SARS 3CLpro inh -5, GDH-TPI counter-1 -4, Vc quorum ag inactive, PrPC TRFRET -3 and FBA Mtb inh -2.
Screening Nc1c(C(=O)OCC2CCCO2)c2nc3ccccc3nc2n1C1CCCC1 (centres undefined) returned SARS 3CLpro inh -3, GDH-TPI counter-1 10, Vc quorum ag -3, PrPC TRFRET 1, FBA Mtb inh 49*, Mtb FBA confirm 82* and GDH-TPI counter-2 58*.
O=c1[nH]c(/C=C/c2cccc([N+](=O)[O-])c2)c([N+](=O)[O-])c(=O)[nH]1 was read as SARS 3CLpro inh -2, GDH-TPI counter-1 16, Vc quorum ag inactive, PrPC TRFRET -27 and FBA Mtb inh 0.
CCCOc1ccc(F)cc1-c1cc(C(=O)Nc2ccc(OC)cc2C)[nH]n1 was read as GDH-TPI counter-1 4, Vc quorum ag -1, PrPC TRFRET -4 and FBA Mtb inh -2.
Screening Cc1cccc2nc(CNC(=O)C3CCC(=O)N(Cc4ccccc4F)C3)cn12 (centres undefined) returned SARS 3CLpro inh -2, GDH-TPI counter-1 2, Vc quorum ag 0, PrPC TRFRET -7 and FBA Mtb inh 4.
